The values below come from PubChem BioAssay (NCATS).

Molecules are shown by their SMILES. Results filed as inconclusive are left out. Calls of active or inactive are those of the source. Unless noted, calls follow the shape of the dose curve; as a rule, active = well fitted inhibition curve with a large enough effect; inconclusive = small, poorly fitted or top-dose-only effect; inactive = no such curve, though single readings can be large or run the other way.

A short description of experiment [1]: NS1 protein of Zika virus - qHTS assay to identify small molecule inhibitors in human HEK 293 cells (AID 1347053). Also: nearly all actives have a fitted effect of over 55% in size. The essentials: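 TR-FRET signal from two anti-ZIKV NS1 antibodies quantified NS1 in HEK 293 cells 24 h after MR766 infection at MOI = 0.5; compounds were added 1 h before virus. Uninfected cells and infected cells defined the NS1 normalization range.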
A general note: qHTS replaces the single test concentration by a dilution series.

Experiment [2] can be described thus: qHTS for Inhibitors of the Functional Ribonucleoprotein Complex (vRNP) of Lassa (LASV) Arenavirus: LASV Primary Screen - GLuc reporter signal (AID 1347082; calls by dose curve; tested in HEK293 reporter line; also: nearly all actives have a fitted effect of over 60% in size).
Experiment [3] in a line: qHTS for Inhibitors of the Functional Ribonucleoprotein Complex (vRNP) of Lassa (LASV) Arenavirus: Viability assay - alamar blue signal for LASV Primary Screen (AID 1347083; calls by dose curve; tested in HEK293 reporter line; also: nearly all actives have a fitted effect of over 80% in size).
Potency is read from the fitted curve at half-maximal effect.

Consider `COCCOCCO`, for which the Potency result in experiment [1], in experiment [2] and in experiment [3] was “inactive” each time.

Consider `C=CC(=O)NCNC(=O)C=C`, for which the Potency result in experiment [1], in experiment [2] and in experiment [3] was “inactive” in each case.

As for `CC(C)NCC(O)c1ccc([N+](=O)[O-])cc1` (stereo not given), the Potency result in experiment [1], in experiment [2] and in experiment [3] was “inactive” each time.

With `CC[C@@H]1[C@@H](C)O[C@@](O)([C@@H](C)[C@H](O)[C@H](C)[C@H]2OC(=O)C=CC=C[C@@H](C)[C@@H]([C@@H](C)[C@@H](O)[C@H](C)[C@@]3(O)C[C@H](O[C@H]4C[C@H](O)[C@H](O)[C@H](C)O4)[C@H](CC)[C@@H](C)O3)OC(=O)C=CC=C[C@@H]2C)C[C@H]1O[C@H]1C[C@H](O)[C@H](O)[C@H](C)O1`, the figures for the Potency in experiment [1] and in experiment [3] were 1.05 µM (active) and 43.2 µM (active), respectively.

Regarding `CC=C(C)C(=O)N[C@@H](c1ccccc1)[C@@H](O)C(=O)O[C@H]1C[C@@]2(O)[C@@H](OC(=O)c3ccccc3)[C@@H]3[C@]4(OC(C)=O)CO[C@@H]4C[C@H](O)[C@@]3(C)C(=O)[C@H](OC(C)=O)C(=C1C)C2(C)C`, the Potency in experiment [1] is 0.0033 µM (active); in experiment [3], 0.0034 µM (active). Besides, the Potency entry in experiment [2] is “inactive”.

Take `CN[C@@H](C)[C@H](O)c1ccccc1`: the Potency result in experiment [1], in experiment [2] and in experiment [3] was “inactive” each time.

Turning to `O=S(=O)(F)Cc1ccccc1`, the Potency result in experiment [1] was “inactive”. The Potency in experiment [3] was 1.53 µM (active).

In the case of `CCC(=O)O[C@@H]1C=C2CCC3C(CCC4(C)C3CC[C@@H]4OC(=O)CC)C2CC1` (stereo not given in full), the Potency result in experiment [1], in experiment [2] and in experiment [3] was “inactive” each time.

With `C1CCC(NC2CCCCC2)CC1`, the Potency entry in experiment [1], in experiment [2] and in experiment [3] was “inactive” in each case.

Take `N=c1c2c(-c3ccccc3)c(-c3ccccc3)n(Cc3ccccc3)c2ncn1C1CCC(O)CC1` (stereo not given): the figures for the Potency in experiment [1] and in experiment [3] were 26.4 µM (active) and 1.09 µM (active), respectively.

Take `Oc1ccc2c3c1O[C@H]1[C@@H](O)C=C[C@H]4[C@@H](C2)NCC[C@@]341`: the Potency entry in experiment [1], in experiment [2] and in experiment [3] was “inactive” throughout.

For the compound `O=C(Nc1ccccc1-c1ccc(Cl)cc1)c1cccnc1Cl`, the Potency result in experiment [1], in experiment [2] and in experiment [3] was “inactive” in each case.

For the compound `CSCC[C@@H](NC(=O)[C@@H](Cc1ccccc1)NC(=O)CNC(=O)CNC(=O)[C@@H](N)Cc1ccc(O)cc1)C(=O)O`, the Potency result in experiment [1], in experiment [2] and in experiment [3] was “inactive” in each case.

For the compound `CCCCCCCCc1ccc(O)cc1`, the Potency entry in experiment [1], in experiment [2] and in experiment [3] was “inactive” each time.

As to `c1cc2ccc3cccc4ccc(c1)c2c34`, the Potency result in experiment [1], in experiment [2] and in experiment [3] was “inactive” throughout.

For `C[C@@H]1O[C@@H](O[C@@H]2C=C3CC[C@@H]4[C@@H](CC[C@]5(C)[C@H](c6ccc(=O)oc6)CC[C@@]45O)[C@@]3(C)CC2)[C@H](O)[C@H](O)[C@H]1O`, the figures for the Potency in experiment [1], in experiment [2] and in experiment [3] were 0.0118 µM (active), 0.0685 µM (active) and 0.0685 µM (active), respectively.

As to `O=c1[nH]c2ccc(Cl)cc2c(N[C@@H]2CN3CCC2CC3)c1-c1nc2ccccc2[nH]1`, the Potency is 0.0526 µM (active) in experiment [1], 1.22 µM (active) in experiment [2] and 0.122 µM (active) in experiment [3].

Consider `CCOCCOC(C)=O`, for which the Potency result in experiment [1], in experiment [2] and in experiment [3] was “inactive” in each case.

As for `CC[C@H]1C=CC=CC[C@@H](C)[C@H](O)[C@@](C)(O)C(=O)[C@@H](C)[C@H](O)[C@@H](C)C(=O)[C@@H](C)[C@H](O)[C@@H](C)C=CC(=O)O[C@@H]2[C@@H](C)[C@H](CC1)O[C@]1(CC[C@H](C)[C@H](C[C@@H](C)O)O1)[C@H]2C`, the figures for the Potency in experiment [1], in experiment [2] and in experiment [3] were 18.7 µM (active), 0.137 µM (active) and 0.0863 µM (active), respectively.

Regarding `O=C(Oc1ccc([N+](=O)[O-])cc1)N1CCN(Cc2cccc(Oc3ccccc3)c2)CC1`, the Potency entry in experiment [1] is “inactive”. For the same compound, the Potency in experiment [3] was 24.3 µM (active).

Consider `CCCCCC[C@H]1C(=O)O[C@H](C)[C@H](NC(=O)c2cccc(NC=O)c2O)C(=O)O[C@@H](C)[C@@H]1OC(=O)CC(C)C`, for which the Potency in experiment [1] was 2.96 µM (active); in experiment [2], 1.09 µM (active); in experiment [3] it was 4.32 µM (active).

Regarding `O=C(O)CCCOc1ccc(Cl)cc1Cl`, the Potency entry in experiment [1], in experiment [2] and in experiment [3] was “inactive” in each case.

Consider `NC1=NC(=O)N2CC12` (stereo not given), for which the Potency entry in experiment [1], in experiment [2] and in experiment [3] was “inactive” each time.

Take `CO/C=C(/C(=O)OC)c1ccccc1Oc1cc(Oc2ccccc2C#N)ncn1`: the figures for the Potency in experiment [1] and in experiment [3] were 14.1 µM (active) and 22.4 µM (active), respectively.

For `CC(=O)N(C)c1cccc(-c2ccnc3c(C(=O)c4cccs4)cnn23)c1`, the Potency result in experiment [1], in experiment [2] and in experiment [3] was “inactive” throughout.
